Source: the supplement of paper PMC6555819

test system: VDR:RXRa (NR concentration 270 nM, RXRa partner concentration 90 nM); experiment: PBM binding z-score (relative to random genomic background probes); higher = stronger binding; sequences stand for … in GC…GCGATTGACAGCGTAGAATGAAGG
Protocol: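 Protein-binding microarray (Agilent 4x180K custom design, double-stranded 60-nt probes: 5' GC cap, 34-nt variable region, 24-nt constant primer region; full probe sequence given). Purified or IVT nuclear receptor:RXRα heterodimers (3:1 NR:RXRα, mostly 270:90 nM) or homodimers were incubated for 1 h in PBS with 2% milk and no ligand, then detected with Alexa488 antibodies. Fluorescence from o1-orientation probes (~5 replicates averaged) was converted to z-scores against 500 random hg19 background probes. Variable regions are seed direct-repeat (DR0–DR5) sites, all their single-nucleotide variants and half-site ablations.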

Sequence | PBM binding z-score
CGTCCTAGGTCATAGGAGGTCAGTGAAGACAGAT | 5.59
ATATGTAGGTTACATCCGGGACATTCAGGCTATG | 1.14
ACTAGCCGGCCAAGGGTCACTCAAGATTAGTCCG | 2.59
CCTACTGTGCCAAAGGTCATTGATTCCAATGCTC | 5.13
TCTTGCAGGCCAGAGGGTCACTCAAGAGGTACGG | 1.7
TCTTATAGGTAAAAGGTGAAAGTCGGTGTGGTAA | 1.66
AGCTCTAGGTAACAAGTTCAGTGAAAGAGAGGAC | 1.94
TAGCCTAGGACATTGGGCCAGTATAGTACGCATC | -0.544
TATACAGGGTCAAACGCCAGAGTACGAATGTCGA | 5
ACTAACGGGTCAACGAGGTTATAGCACGCGTATA | 7.41
ATACCAAGGTGATCGTGAGGTCGTTCATACTAAC | 3.58
CTACCAAGCTGAACAAGGTCGTTGATTACTATTC | 1.51
CCTTACGGGTCACTACAGGTTATAGCATCGGAGT | 4.06
GCTGCTAGGTCTACTGATGGTCAGCTAAAGCTCG | -0.746
CGTCCAAGGTCAGGGAGGTCAGTGAATGCCGAGT | 7.3
CAAACTAGGTCACGAAAGGTCAAAGACGAATGAC | 6.91
ATACCAAGGTGAACGTGAGGTCGTTGATACTAAC | 4.41
CCTGCTAGGTCAATGGTCAGCTACAGCAGCTCGC | 0.991
AGAATGAGGTTATACGTAGATCACGGAAGAAAGT | 1.61
GCATATAGGTAATACAAGGTGAAATTCCGATTGT | 0.179

Sequence | PBM binding z-score
GGAACGAGGGCGTTCGAGTTGATAGCATGGCGAT | 2.22
TCTCGGAGGACACGAAGGTAAGAGCTTTCCAGAG | -0.386
CGAACTAGGTCATCCAGGACAGTGTATACATTGA | 4.57
CAAACTAGGTCAAGGACAAAGTCGGTTTGTGCCA | 1.79
CCTAGTGGGCCATTCAGAGGTCATTGATCATATG | 3.85
CCGACTGGGGCATAAGCTTACCATAAGCCAGCCC | -0.79
TCTATTAGTTGATTAGCGCAACCGAAACAGCGGA | 0.694
CAAACTAGGTCAAGGTCAAGGTCGGTTTGTGCCA | 5.24
GGAACGAGGGCAAAGTTGATAGAATCTGTCGACG | 1.34
CCTAGTTGGTAAGGAGGTCACACACCGGATATGA | 3.53
TAGCCTTGGTCATTGGGCCAGTATAGTACGCATC | -0.419
AATAGTTGGTCAGCTGAGGTCACACACAATTCGG | 4.69
TCTTGTAGAGCAAGCAGGTTAAGAAAGCCTGAGT | -0.323
CGTCAAAGTTCAGCTAAGGTAACGTAAAGCACGC | 3.33
TCTTGTAGATCAGCAGGTTAAGAAGGCTGGCCAA | 0.724
CGAACTAGGTCAGAACAGGAAAGTGAAGGATGAT | 0.0955
CCTCGGAGGACAACAGGAGGTCAGAGATGCCAGA | 2.29
CGTCAAAGTTCAAGGTAACGTAACAGAAAGCAGC | 3.78
ATCTGTAGGTAACCAAGTTCAGTGAATGCCGAAC | 4.63
AGTCAAAGTTCCCTAGGTAACGTAAGATTCAGCT | -0.251
